The text below walks through data of PubChem BioAssay AID1220 (Sanford-Burnham Center for Chemical Genomics, 2008).

Structures are written as SMILES. The campaign covered roughly 190,000 compounds. About 1,300 (0.68%) were called active. The sample holds actives, similar compounds and a random draw of the others, so the mix is not that of the screen. Rule as the data show it: active = inhibition above about 50%; inactive = the rest.

The test deals with Mannose-6-phosphate isomerase (Homo sapiens) (UniProt P34949). The test can be described thus: human PMI inhibitors, high substrate, primary screen, biochemical, fluorescence intensity, high mannose 6-phosphate (AID 1220). The following applies: recombinant PMI enzyme, coupled fluorescence intensity; at 20 µM; hits give high values.
Sequence of Mannose-6-phosphate isomerase (Homo sapiens) (P34949 whole entry, looked up): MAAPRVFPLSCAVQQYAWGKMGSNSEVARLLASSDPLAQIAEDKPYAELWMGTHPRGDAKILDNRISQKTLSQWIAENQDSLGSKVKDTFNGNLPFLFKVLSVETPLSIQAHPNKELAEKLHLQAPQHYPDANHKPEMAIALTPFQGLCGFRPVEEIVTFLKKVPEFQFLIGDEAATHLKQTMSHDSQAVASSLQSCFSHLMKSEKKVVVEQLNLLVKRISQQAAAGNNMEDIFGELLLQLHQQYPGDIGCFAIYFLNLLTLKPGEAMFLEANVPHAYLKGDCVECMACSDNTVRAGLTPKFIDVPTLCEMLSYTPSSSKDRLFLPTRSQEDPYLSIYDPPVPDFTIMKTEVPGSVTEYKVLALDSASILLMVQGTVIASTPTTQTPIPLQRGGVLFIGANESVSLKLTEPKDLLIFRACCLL
As a reminder, the inhibition is the relative decrease from the control value, in per cent. Consider `CCOc1cc(Cl)c(NC(C)=O)cc1OCC`, for which the inhibition was -3.5% (inactive).
With `COc1ccc(N2CCN(CC(=O)Nc3sccc3C#N)CC2)cc1`, the inhibition was 18.8% (inactive).
As for `CCOCCCNC(=S)Nc1ccc2nc(N3CCCC3)cc(C)c2c1`, the inhibition was 50.2% (active).
With `O=C(CCN1CCOCC1)c1ccc(Cl)cc1`, the inhibition was 26.3% (inactive).
As for `COc1cc(C(=O)O/N=C2\C=CC(=O)C=C2C)cc(OC)c1OC`, the inhibition is 64.7% (active).
The result for `O=C(CN1C(=O)COc2ccccc21)N1CCc2ccccc21` reads 1.2% (inactive).
In the case of `CC(NC(=O)COC(=O)Cc1ccccc1[N+](=O)[O-])c1ccccc1` (centres undefined), the inhibition was 51.3% (active).
As to `O=C(CNCC1CCCO1)N1CCN(S(=O)(=O)c2ccc3ccccc3c2)CC1` (centres undefined), the inhibition was -1.2% (inactive).
Consider `CCOc1ccccc1NC(=O)CCN(c1ccc(C)cc1)S(=O)(=O)c1ccccc1`, for which the inhibition is 5.3% (inactive).
The same measure for `COc1ccc(C(c2sc3nc(C)nn3c2O)N2CCCCC2)cc1` (centres undefined): 4.3% (inactive); for `COc1ccc(S(=O)(=O)c2ccc(OC)cc2)cc1`: 6.7% (inactive); for `Cc1ccc(O)c(C(=O)c2cnn(-c3ccccc3)c2)c1`: 12.6% (inactive).
The same measure for `Cn1nnc2cc(C(=O)N3CCCCCC3)ccc21`: 0.1% (inactive); for `COc1ccc(C(=O)OCC(=O)N2C(C)CCCC2C)cc1[N+](=O)[O-]` (centres undefined): -0.8% (inactive).
As to `C=CCOc1ccc(/C(CC)=N/O)c(OC)c1`, the inhibition was 6.3% (inactive).
In the case of `COc1cccc(OC)c1C(=O)Oc1ccc2c(c1)O/C(=C\c1ccncc1)C2=O`, the inhibition is 7.7% (inactive).
Take `CN(C)N1C(N)=C(C#N)C(c2cccs2)C2=C1CCCC2=O` (centres undefined): the inhibition is 33.2% (inactive).
For the compound `Cc1ccsc1C(=O)NNC(=O)C1CC=CCC1C(=O)O` (centres undefined), the inhibition is -4.3% (inactive).
With `CC(C)NC(=O)COc1ccccc1C#N`, the inhibition is -4.6% (inactive).
Consider `CCOC(=O)N1CCN(C(=O)Nc2ccc3nc(C)c(C)nc3c2)CC1`, for which the inhibition is 48.9% (inactive).
On to `COc1ccc(NC(=S)Nc2cccc(Cl)c2Cl)cc1OC`, for which the inhibition was 40.9% (inactive).
In the case of `COc1ccccc1-c1cc2ccccc2[nH]1`, the inhibition is 4.7% (inactive).
As for `CC(=O)N1CC=C2C(C#N)=C(N)C(C#N)(C#N)C(CCc3ccccc3)C2C1` (centres undefined), the inhibition is 14% (inactive).
The same measure for `O=P(CO)(Cc1ccccc1)Cc1ccccc1`: 5% (inactive).
Consider `Cc1nn(Cc2c(F)c(F)c(F)c(F)c2F)c(C)c1NC(=O)c1ccc(COc2cc(Cl)ccc2Cl)cc1`, for which the inhibition is 0.7% (inactive).
Regarding `O=C(Cc1ccccc1)NCC(=O)N1CCCCC1`, the inhibition is -8% (inactive).
As to `O=C(O)C1=C[C@@H](c2ccc3c(c2)OCO3)C[C@@H](OCc2ccc(CO)cc2)O1`, the inhibition is 4.3% (inactive).
Consider `COC(=O)COC(=O)c1ccc(Oc2nc(OC)nc(N(C)C)n2)cc1`, for which the inhibition is 8.1% (inactive).
The same measure for `CCOC(=O)c1c(/N=C/c2cccc(C)c2O)sc2c1CCN(C)C2`: -2.3% (inactive).
